Bioassay records deposited in PubChem by several laboratories.
MCL1-BIM inh = inhibitors of MCL1 binding to BIM-BH3, primary screen, biochemical, fluorescence polarization | Induced myeloid leukemia cell differentiation protein Mcl-1 (Homo sapiens), Q07820 | GST-MCL1 / FITC-Bim-BH3 fluorescence polarization | inhibition, % at 10.9 µM | 320,000 tested, 0.68% active;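 active means inhibition above the mean inhibition of all tested compounds plus 3 SD, set per campaign, cut at about 40% in these data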;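 further: 0% = DMSO wells and 100% = unlabeled Bim-BH3 peptide control; higher means more loss of mP so more displacement of Bim peptide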
Mcl1-Bid inh = Mcl-1/Bid binding inhibitors, primary screen, biochemical, TR-FRET, 1536-well | 220,000 tested, 0.97% active | Induced myeloid leukemia cell differentiation protein Mcl-1 (Homo sapiens), Q07820 | TR-FRET Mcl-1/Bid-Dy647 peptide binding | inhibition, % at 21.7 µM | AID 1021, 2008;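 active means compounds that cut the binding signal by more than half at the single screening dose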;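 further: His-tagged Mcl-1 with europium anti-His antibody binding Bid BH3 peptide; 0% = Mcl-1 plus peptide wells and 100% = peptide-only wells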
Mcl1-Noxa inh = Mcl-1/Noxa binding inhibitors, primary screen, biochemical, TR-FRET, 1536-well. TR-FRET Mcl-1/Noxa peptide binding, 2 h. 220,000 tested, 1.5% active. inhibition, % at 21.7 µM. Induced myeloid leukemia cell differentiation protein Mcl-1 (Homo sapiens), Q07820;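 active means compounds that cut the protein-peptide binding signal by more than 50% relative to plate controls in a single-dose test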;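 further: His-tagged Mcl-1 with rhodamine Noxa BH3 peptide and terbium anti-His antibody; 0% = Mcl-1 plus Noxa peptide wells and 100% = peptide-only wells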
Bcl-xL primary = inhibitors of human Bcl-xL, primary screen, biochemical, fluorescence polarization, HTS. Bcl-2-like protein 1 (Homo sapiens), Q07817. GST-Bcl-xL / FITC-Bim BH3 peptide fluorescence polarization. inhibition, % at 10.9 µM. 320,000 tested, 0.7% active;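 active means inhibition above the mean of all tested compounds plus 3 SD, cutoff set per campaign, cut at about 30% in these data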;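 further: 0% = DMSO wells and 100% = unlabeled Bim-BH3 peptide competitor; inhibitors lower millipolarization by displacing the labeled peptide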
Target sequence (Q07817 whole entry, looked up): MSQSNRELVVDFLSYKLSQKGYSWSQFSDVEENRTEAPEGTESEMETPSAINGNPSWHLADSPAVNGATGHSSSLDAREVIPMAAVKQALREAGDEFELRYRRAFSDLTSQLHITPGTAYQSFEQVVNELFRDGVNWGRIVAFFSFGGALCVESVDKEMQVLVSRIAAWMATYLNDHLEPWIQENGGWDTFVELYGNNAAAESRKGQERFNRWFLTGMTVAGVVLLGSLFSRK
GLD-1 RNA inh = GLD-1/TGE RNA complex disruptors, primary screen, biochemical, fluorescence polarization | 320,000 tested, 0.44% active | purified GLD-1 + fluorescein TGE RNA | inhibition, % at 5.96 µM | AID 2280, 2010 | Female germline-specific tumor suppressor gld-1 (Caenorhabditis elegans), Q17339;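 active means percent inhibition above a per-plate cutoff, the plate mean of test compounds plus 3 SD, cut at about 30% in these data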;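 further: 0% = DMSO wells with GLD-1 and probe and 100% = wells lacking GLD-1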
Target sequence (Q17339 whole entry, looked up): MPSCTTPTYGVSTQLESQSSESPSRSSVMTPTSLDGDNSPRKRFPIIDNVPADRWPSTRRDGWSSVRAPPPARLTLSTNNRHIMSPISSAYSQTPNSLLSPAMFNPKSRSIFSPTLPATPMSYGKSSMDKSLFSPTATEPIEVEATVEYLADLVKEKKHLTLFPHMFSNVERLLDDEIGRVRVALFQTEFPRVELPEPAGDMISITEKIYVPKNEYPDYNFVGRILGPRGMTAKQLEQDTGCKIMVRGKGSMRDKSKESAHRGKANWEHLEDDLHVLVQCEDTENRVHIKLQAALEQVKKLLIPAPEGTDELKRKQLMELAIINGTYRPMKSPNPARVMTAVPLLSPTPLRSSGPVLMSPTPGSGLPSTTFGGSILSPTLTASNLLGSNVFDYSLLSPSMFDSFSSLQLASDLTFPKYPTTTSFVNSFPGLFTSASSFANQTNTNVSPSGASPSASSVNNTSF
Bim-Mcl-1 = inhibitors of Bim peptide binding to Mcl-1, primary screen, biochemical, bead-based flow cytometry, multiplex. Induced myeloid leukemia cell differentiation protein Mcl-1 (Homo sapiens), Q07820. Bim peptide-Mcl-1 binding. inhibition, % at 10 µM. 190,000 tested, 0.1% active; in the data active means inhibition above about 40%;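 further: 0% = no compound tracer wells and 100% = peptide blocker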
Active calls of the source: *; x = no result shown. Hits are enriched below; roughly 2.3% of the tested compounds scored in any of these assays.

SMILES | MCL1-BIM inh | Mcl1-Bid inh | Mcl1-Noxa inh | Bcl-xL primary | GLD-1 RNA inh | Bim-Mcl-1
CN1N=C2c3ccccc3CCCC2C1c1ccc(F)cc1 (centres undefined) | 2 | -143 | -13 | 2 | -2 | x
CCc1nc2oc3cc(OC)ccc3c(=O)c2c(=O)n1-c1ccccc1 | 0 | 23 | -11 | 4 | 2 | -6
CCNc1ccccc(-c2ccc3ccccc3n2)c1=O | 27 | -44 | 43 | 22 | 13 | 0
COc1ccc(C)cc1Nc1n[n+](C)c(-c2c3ccccc3cc3ccccc23)s1 | 28 | x | x | 32* | 13 | x
CC(=O)N1CCN(S(=O)(=O)c2cccc(C(=O)OCc3cccc(F)c3)c2)CC1 | -4 | x | x | -5 | 0 | x
COc1ccc2cc(C(=O)/C=C/c3cc(OC)c(O)c(OC)c3)ccc2c1 | -1 | x | x | 4 | -1 | x
CC(C)c1ccc(/C=C2\Oc3c(ccc(O)c3CN3CCN(C)CC3)C2=O)cc1 | 36 | -24 | 4 | 41* | -6 | 1
O=C(CN1CCN(C(=O)c2ccco2)CC1)N1CCc2[nH]c3ccccc3c2C1 | 30 | -23 | 9 | 36* | -17 | x
N#C/C(=C\c1ccco1)C(=O)Nn1cnnc1 | 4 | -14 | 0 | 6 | -4 | 10
CC(C)OC(=O)c1ccc2nc3ccccc3nc2c1 | 3 | x | x | 5 | -3 | x
O=[N+]([O-])c1ccc(C23CC4CC(CC(O)(C4)C2)C3)cc1 | -5 | x | x | -4 | 5 | x
C#CCOCCOCCOCCNc1nc(N2CCN(C(=O)[C@H]([C@@H](C)CC)n3cc([C@@H](N)CC(C)C)nn3)CC2)nc(N2CCN(C(=O)[C@H](Cc3ccc(O)cc3)n3cc([C@@H](N)CC(C)C)nn3)CC2)n1 | 7 | 60* | 21 | 2 | 1 | -2
CS(=O)(=O)Nc1ccc(C(=O)NCCSc2ccc(Cl)cc2)cc1 | 11 | x | x | 0 | -13 | x
CN(C(=O)c1ccno1)c1nnc(-c2cnccn2)s1 | 7 | -29 | -17 | 6 | -7 | -1
CCn1c(C)cc(/C=C2\NC(=O)N(Cc3ccc(Cl)cc3)C2=O)c1C | 8 | 90* | 83* | 4 | 0 | 0
COc1ccc(NC(=O)C(=O)NCCN2CCN(C(=O)c3cccs3)CC2)cc1 | 7 | -1 | 62* | 7 | 1 | -2
CN1CCCC1CCNc1ccc2sc3ccccc3c(=O)c2c1 (centres undefined) | 31 | x | x | 33* | 39* | x
O=C(COc1ccc(C(=O)NCC2CCCO2)cc1)Nc1cccc(C(F)(F)F)c1 (centres undefined) | -3 | x | x | -3 | 2 | x
Cc1cc(N=Nc2ccc(C)c(N=Nc3cc(C)c(N)cc3N)c2)c(N)cc1N | 21 | -135 | 60* | 19 | 3 | x
CC(=O)N1CCc2cc(S(=O)(=O)NC(Cc3ccccc3)C(=O)NC3CCCCCC3)ccc21 (centres undefined) | 6 | 99* | 103* | 1 | 5 | -4
Cc1ccccc1C(=O)N1CCC(C(=O)NC2CCCC2)CC1 | 2 | x | x | 3 | 4 | x
COc1ccc(/C=N/NC(=O)c2cccc(Br)c2)cc1COc1ccccn1 | 5 | -22 | -8 | 3 | 8 | x
Cc1cccc(N2CCN(S(=O)(=O)c3c(C)[nH]c(C)c3C(=O)N3CCCC3)CC2)c1C | 34 | x | x | 29 | 31* | x
Cc1cccc(NS(=O)(=O)c2ccc(C(=O)N3CC(C)OC(C)C3)cc2)c1C (centres undefined) | 8 | x | x | 5 | 3 | x
Cc1cccc(C(=O)OCC(=O)NC2CC2)c1O | x | x | x | x | 0 | x
SMILES | MCL1-BIM inh | Mcl1-Bid inh | Mcl1-Noxa inh | Bcl-xL primary | GLD-1 RNA inh | Bim-Mcl-1
COc1cc(/C=c2\sc3nc(-c4ccncc4)nn3c2=O)ccc1OC(C)=O | x | 50 | 70* | x | x | -4
COc1cc(OC)c2c(c1O)OC(c1ccccc1)CC2=O (centres undefined) | 32 | -6 | 54* | 10 | 12 | -3
O=c1[nH]c2ccccc2nc1C(F)(F)C(F)F | -7 | 63* | 12 | 2 | 3 | 0
CCOC(=O)C1CCN(CC(=O)Nc2c(C(=O)OC)[nH]c3cccc(Cl)c23)CC1 | -3 | 99* | 4 | -4 | 4 | 0
COCCN(CCOC)S(=O)(=O)c1ccc(C(=O)Nc2c(C)n(C)n(-c3ccccc3)c2=O)cc1 | -3 | -18 | 102* | 0 | 5 | x
COc1cc([C@H]2OC[C@H]3[C@@H]2CO[C@@H]3c2ccc(O[C@H]3O[C@H](CO)[C@@H](O)[C@H](O)[C@H]3O)c(OC)c2)ccc1O[C@@H]1O[C@H](CO)[C@@H](O)[C@H](O)[C@H]1O | x | x | x | x | 0 | x
COc1ccc(OC(=O)c2ccncc2)cc1 | 7 | 99* | 6 | 6 | 3 | 0
NCCCC[C@@H]1NC(=O)c2cc([N+](=O)[O-])cc(I)c2SC[C@@H](C(N)=O)NC(=O)[C@H](Cc2ccc(O)cc2)NC1=O | 6 | 30 | 54* | 5 | 4 | -2
O=C(COc1ccc(-c2nnco2)cc1)NC1CCCc2ccccc21 (centres undefined) | 1 | 60* | 10 | 7 | 0 | 5
O=C(CC1C(=O)NCCN1Cc1ccccn1)NCCc1ccccc1F (centres undefined) | 34 | x | x | 30* | 21 | x
Cc1ccc(-n2c(O)c(/C=N/Nc3ccc(S(=O)(=O)N4CCOCC4)cc3[N+](=O)[O-])c3ccccc3c2=O)c(C)c1 | 11 | -7 | 78* | 8 | -1 | 4
CC(C)(C)c1nc2ccccc2c2nnc(SCC(=O)Nc3nccs3)n12 | 2 | -7 | 18 | 2 | -3 | 1
CCc1noc(C)c1C(=O)N1CCC(CCC(=O)Nc2cccc(OC)c2)CC1 | 5 | x | x | 5 | 10 | x
CC1(C)CC(NC(=O)COc2ccc([N+](=O)[O-])cc2)CC(C)(C)N1 | 6 | -12 | 22 | 4 | 2 | 68*
CC(N=Cc1cc([N+](=O)[O-])ccc1O)c1ccccc1 (centres undefined) | 17 | 6 | 12 | 6 | -2 | 0
COc1cccc(C(=O)N2CCN(C3CCC(c4ccccc4)CC3)CC2)c1OC (centres undefined) | 1 | 55* | 7 | 3 | 3 | 0
O=c1c2cccc3c2c(nn1CN1CCOCC1)-c1ccccc1-3 | -3 | -4 | 0 | 3 | 5 | 3
O=C(O)c1ccc(N/N=C/c2cn(Cc3ccccc3F)c3ccccc23)cc1 | 5 | -2 | 59* | 7 | 4 | x
O=C(O)Cn1nc2ccccc2n1 | -1 | -8 | 3 | 4 | -4 | 0
CC1C(=O)NN=C1C(=O)N/N=C\c1ccc(O)cc1O (centres undefined) | 8 | -75 | 74* | 5 | -1 | 1
CCc1nnc(NC(=O)COc2ccccc2[N+](=O)[O-])s1 | -4 | -2 | 7 | 6 | 2 | x
COc1cc(/C=N/NC(=O)c2cccnc2)ccc1OC(=O)c1ccc([N+](=O)[O-])cc1 | -1 | 34 | 58* | -1 | 4 | 1
Cc1cc(C)cc(N=Cc2[nH]c3ccc(Br)c(Cl)c3c2O)c1 | -111 | -15 | 52* | -64 | -58 | -5
